Rows were chosen to be rich in hits. Some 6.7% of all compounds tested hit in one or more screens of this group.
C diff growth – inhibitors of Clostridium difficile growth; Clostridium difficile clinical isolate growth, OD600, 24 h; active compounds read low; growth activity, negative = inhibition, % at 16 µg/mL (by protocol); 86,000 tested, 0.25% active;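 active = mean growth activity at or below -80% and every replicate also at or below -80%; inconclusive = mean at or below -80% but some replicate above -80%; inactive = mean growth activity above -80%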;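 also: 0% = DMSO wells and -100% = levofloxacin 16 µg/mL wells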
Pf Dd2 inh – blocks growth of Plasmodium falciparum Dd2 parasites | P. falciparum Dd2 growth, SYBR Green, 72 h; active compounds read low | activity change, % at 10 µM | 94,000 tested, 2.3% active; in the data active = activity change below about -80%; inconclusive = no clear call, values can overlap the other calls
T cruzi growth – blocks T. cruzi growth in NIH3T3 culture; T. cruzi beta-gal in NIH3T3, GalScreen luminescence, 90 h; inhibition, % at 8.34 µM; 77,000 tested, 5.9% active;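 active = mean inhibition above about 93%, with at least 55% of replicates each passing it, limit read from the data, passing the limit was not always enough; inconclusive = only one of those two conditions holds; inactive = neither condition holds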
* marks the source's active call; other numbers are inactive results; ? = inconclusive; . = no result shown.

SMILES	C diff growth	Pf Dd2 inh	T cruzi growth
COc1ccc(CN(C)C[C@@H]2OCCCC[C@@H](C)Oc3ccc(NC(=O)C4CCCCC4)cc3C(=O)N([C@H](C)CO)C[C@@H]2C)cc1	4	-26	66
CC(C)C#Cc1ccc([C@H]2[C@@H](CO)N3C(=O)CN(C(=O)c4ccc5c(c4)OCO5)C[C@H]23)cc1	-4	14	.
CO[C@@H]1CN(C)C(=O)c2cc(NC(=O)Nc3ccccc3F)ccc2OC[C@H](C)N(CC2CC2)C[C@H]1C	.	-39	44
CNC(=O)C[C@H]1CC[C@H]2[C@@H](COc3ccc(NC(=O)Nc4ccc(Cl)cc4)cc3C(=O)N2C)O1	-4	-13	-2
C[C@@H]1CN([C@H](C)CO)C(=O)Cc2cc(NS(=O)(=O)c3ccc(F)cc3)ccc2O[C@H]1CN(C)Cc1ccc(Cl)c(Cl)c1	.	10	71
COc1ccc(-c2cn(CC[C@@H]3CC[C@@H](NC(=O)Cc4ccccn4)[C@@H](CO)O3)nn2)cc1	1	12	-21
COCC(=O)N1CCCCN2[C@@H](CO)[C@@H](c3ccc(-c4ccc(F)cc4)cc3)[C@@H]2C1	0	4	79
COc1ccc(NC(=O)N(C)C[C@H]2OCCCC[C@@H](C)Oc3ccc(NS(=O)(=O)c4cn(C)cn4)cc3C(=O)N([C@H](C)CO)C[C@@H]2C)cc1	-14	44	-99
Cc1ccc(S(=O)(=O)N2CC[C@H]3[C@@H](CO)N(C)c4ccc(-c5cccc(C#N)c5)cc4[C@H]32)cc1	-3	5	80
O=C(C[C@@H]1C=C[C@H](NC(=O)Nc2cc(F)ccc2F)[C@@H](CO)O1)Nc1ccc(-c2ccccc2)cc1	0	.	.
C[C@@H]1CN([C@@H](C)CO)S(=O)(=O)c2ccc(-c3ccccc3)cc2O[C@@H]1CN(C)Cc1ccccn1	-10	-5	-21
N#Cc1ccc(-c2ccc([C@@H]3[C@H](CO)N4CCCCN(C(=O)Nc5ccc(F)cc5)C[C@@H]34)cc2)cc1	37	-67	50
Cc1cc(C(=O)Nc2cccc3c2O[C@@H](CN(C)Cc2ccc4c(c2)OCO4)[C@H](C)CN([C@H](C)CO)C3=O)n(C)n1	0	-7	36
CC(C)[C@@H](C)NC(=O)N(C)C[C@@H]1OCc2ccccc2-c2c(n(C)c3ccccc23)C(=O)N([C@H](C)CO)C[C@@H]1C	.	6	-34
C[C@H](CO)N1C[C@H](C)[C@H](CN(C)C(=O)Nc2ccc(F)cc2)OCCCC[C@H](C)Oc2ccc(NC(=O)Nc3ccc4c(c3)OCO4)cc2C1=O	6	30	94
CC(C)CC#Cc1ccc([C@H]2[C@@H](CO)N3CCCCN(C(=O)Nc4ccccc4)C[C@H]23)cc1	-87*	-23	37
C[C@@H]1CCCCO[C@H](CN(C)Cc2ccccc2)[C@@H](C)CN([C@H](C)CO)C(=O)c2cc(NC(=O)CCCCCC(=O)Nc3ccccc3N)ccc2O1	-1	-83*	.
COc1ccc(S(=O)(=O)N(C)C[C@H]2OCCCC[C@H](C)Oc3ccc(N(C)C)cc3C(=O)N([C@H](C)CO)C[C@H]2C)cc1	-1	10	12
C[C@@H]1CN([C@@H](C)CO)S(=O)(=O)c2ccc(C3=CCCCC3)cc2O[C@H]1CN(C)C(=O)C1CCC1	2	-34	28
CN(C)c1ccc2c(c1)[C@@H]1C[C@H](CC(=O)N3CCc4ccccc4C3)O[C@@H](CO)[C@@H]1O2	-6	?	101*
CN(C)C(=O)c1cccc(-c2ccccc2[C@H]2[C@@H](CO)N(C(=O)C3CCCCC3)[C@H]2C#N)c1	-18	-29	.
CCCNC(=O)N1C[C@H](C)[C@H](OC)CN(C)C(=O)c2cc(NC(=O)CC)ccc2OC[C@@H]1C	.	3	41
CN(C)C(=O)[C@@H]1[C@@H](CO)[C@@H]2Cn3c(ccc(-c4cccnc4)c3=O)[C@@H]2N1Cc1ccccc1F	-1	1	17
C[C@@H]1CN([C@H](C)CO)C(=O)c2cc(C#C[C@@H](C)O)cnc2O[C@H]1CN(C)CC1CCCCC1	-1	28	7
C[C@@H]1CCCCO[C@H](CN(C)CC2CC2)[C@H](C)CN([C@@H](C)CO)C(=O)c2cc(NC(=O)Nc3ccc(C(F)(F)F)cc3)ccc2O1	6	-80*	69
COc1ccc(S(=O)(=O)Nc2ccc3c(c2)C(=O)N([C@@H](C)CO)C[C@@H](C)[C@@H](CN(C)S(=O)(=O)c2ccc(OC)cc2)OCCCC[C@H](C)O3)cc1	0	-85*	63
C[C@@H]1CCCCO[C@H](CN(C)C(=O)CCC(F)(F)F)[C@H](C)CN([C@@H](C)CO)C(=O)c2cc(N(C)C)ccc2O1	-3	.	67
